Screening data: PubChem BioAssay, National Center for Advancing Translational Sciences (NCATS)
FMDV inh: blocks foot and mouth disease virus. 410,000 tested, 1.2% active. Potency, µM (highest dose often 57.9 µM), actives largely listed as inhibitors. FMDV antiviral cell-based qHTS. AID 1159524; calls by dose curve; tested in HEK293T cells; note: read-out not given here; nearly all actives have a fitted effect of over 45% in size
TbPYK inhibitor: blocks Trypanosoma brucei pyruvate kinase; Potency, µM (doses to about 76.8 µM), hits mostly inhibitors; TbPYK enzyme, Kinase-Glo Plus ATP luminescence, 45 min; Q57TT1; AID 624173; 410,000 tested, 0.12% active; note: nearly all actives have a fitted effect of over 50% in size
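Luminescent Kinase-Glo Plus end-point after 45 min room-temperature reaction of T. brucei pyruvate kinase started with 130 uM ADP (final). Buffer TEA 50 mM pH 7.2 with KCl, MgCl2, BSA, Tween-20; titration-based qHTS with fitted concentration-effect curves.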
Sm TGR block: blocks Schistosoma mansoni thioredoxin glutathione reductase; Q962Y6; purified TGR, DTNB reduction, TNB absorbance 405 nm; Potency, µM (highest dose often 114 µM), hits mostly inhibitors; 360,000 tested, 3% active; AID 485364; note: nearly all actives have a fitted effect of over 60% in size
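Kinetic colorimetric format: TGR-catalysed, NADPH-driven DTNB reduction monitored via TNB absorbance. Enzyme dispensed at 20 nM; compound exposure 15 min at room temperature before reaction start.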
RE007 growth inh: less growth of the S. pombe RE007 Vpr strain; 360,000 tested, 0.21% active; AID 651644; Potency, µM (highest dose often 92.2 µM), usual class: inhibitors; S. pombe RE007 Vpr strain, BacTiter-Glo ATP luminescence, 24 h; active = well fitted falling curve with a large enough effect; inconclusive = small, poorly fitted or top-dose-only effect; inactive = no such curve, though single readings can be large or run the other way; note: nearly all actives have a fitted effect of over 50% in size
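Fission yeast strain RE007, carrying one chromosomally integrated HIV-1 vpr copy, was seeded at OD 0.01 in PMG+AL medium with 23 nL pinned compound. After 24 h at 30 °C and 99% humidity, viability was read by BacTiter-Glo luminescence.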
Hits are given with their value. Shown are actives, neighbours in structure and some others; about 3.7% of the full set was active somewhere. Unless noted, calls come from the whole dose curve; as a rule, active = well fitted curve in the direction sought with a large enough effect; inconclusive = small, poorly fitted or top-dose-only effect, or another doubt; inactive = no such curve, though single readings can be large; an effect the other way counts as inactive or inconclusive.

Results for Cn1c(=S)c2[nH]c(SCCN)nc2n(C)c1=O ?
FMDV inh: inactive; TbPYK inhibitor: inactive; RE007 growth inh: inactive

Results for CCOc1ccccc1NC(=O)C(c1ccccc1)N1Cc2ccccc2C1=O (configuration not stated) ?
FMDV inh: inactive; TbPYK inhibitor: inactive; Sm TGR block: inactive

How did Cc1oc(-c2ccc(Cl)cc2)nc1CS(=O)CC(=O)NC(C)c1ccccc1 (configuration not stated) do in these assays?
FMDV inh: inactive; TbPYK inhibitor: inactive; Sm TGR block: 8.9µM; RE007 growth inh: inactive

Results for Cc1nn2c(=O)cc(COC(=O)c3ccc(NC(=O)c4ccc(C(C)(C)C)cc4)cc3)nc2s1 ?
FMDV inh: inactive; TbPYK inhibitor: inactive; Sm TGR block: inactive

What do the screens show for `COc1ccccc1C1C2C(=O)N(c3ccccc3)C(=O)C2ON1c1ccccc1` (configuration not stated)?
FMDV inh: inactive; TbPYK inhibitor: inactive; Sm TGR block: inactive; RE007 growth inh: inactive

What do the screens show for `Cn1cnc(S(=O)(=O)N2CCC(C(=O)Nc3ccc(F)cc3F)CC2)c1`?
FMDV inh: inactive; TbPYK inhibitor: inactive; Sm TGR block: inactive

Results for C/C=C\C=C/C(=O)Nc1cccc(C2=NOC3(C2)C[C@H](C(N)=O)N(C(=O)CC)C3)c1 (some centres not stated) ?
FMDV inh: inactive; TbPYK inhibitor: inactive; Sm TGR block: 1.8µM; RE007 growth inh: inactive

What do the screens show for `Cn1nc(C(C)(C)C)cc1C(=O)N1CCCCC1c1cc(C(=O)Nc2ccc(F)c(Cl)c2)no1` (configuration not stated)?
FMDV inh: 25µM; TbPYK inhibitor: inactive; RE007 growth inh: inactive

What do the screens show for `COc1ccc(-n2c(O)c(/C=C3\C=Nc4ccccc43)c(=O)[nH]c2=O)cc1`?
FMDV inh: inactive; TbPYK inhibitor: inactive; Sm TGR block: inactive; RE007 growth inh: inactive

How did O=C(COC(=O)c1cccs1)NCc1ccco1 do in these assays?
FMDV inh: inactive; TbPYK inhibitor: inactive; Sm TGR block: inconclusive; RE007 growth inh: inactive

What do the screens show for `Cc1ccc(/C=c2\sc3nc(-c4ccccc4Br)nn3c2=O)o1`?
FMDV inh: inactive; TbPYK inhibitor: inactive; Sm TGR block: 44.7µM; RE007 growth inh: inactive

What do the screens show for `COc1cc(CNCCCN2CCOCC2)cc(Br)c1OCc1ccc(Cl)cc1`?
FMDV inh: 40µM; TbPYK inhibitor: inactive; Sm TGR block: inactive; RE007 growth inh: inactive

Results for CC(=O)NCCCS(=O)(=O)O ?
TbPYK inhibitor: inactive

What do the screens show for `Cc1ccc(/C=C/C(=O)OC(C)C(=O)Nc2ccc(Cl)cn2)o1` (configuration not stated)?
FMDV inh: inactive; TbPYK inhibitor: inconclusive; Sm TGR block: 13µM; RE007 growth inh: inactive

What do the screens show for `COc1ccc(C2CC(=O)c3c(C)nc(N4CCN(Cc5ccccc5)CC4)nc3C2)cc1OC` (configuration not stated)?
FMDV inh: 11µM; TbPYK inhibitor: inactive; Sm TGR block: inactive; RE007 growth inh: inactive

Results for COc1cccc(CNC(=O)c2c(OC)cc(=O)n3c2CCN(C(=O)c2ccc(C)s2)CC3)c1 ?
FMDV inh: inactive

Results for COC(=O)[C@@H]1CCCN1Cc1ccc2c(c1)CN(Cc1nccs1)CCO2 ?
FMDV inh: inactive

Results for N#CCCN(C(=O)COC(=O)c1nc(Cl)ccc1Cl)c1ccccc1 ?
FMDV inh: inactive; TbPYK inhibitor: inactive; Sm TGR block: inactive; RE007 growth inh: inactive

What do the screens show for `CC1(C)C(c2ccco2)=[N+]([O-])C2(CCCCC2=O)N1O` (configuration not stated)?
FMDV inh: inactive; TbPYK inhibitor: inactive; Sm TGR block: 50µM; RE007 growth inh: inactive

Results for CCCCNC(=O)c1cnn2c(C)c(Cc3c(F)cccc3Cl)c(C)nc12 ?
FMDV inh: inactive; TbPYK inhibitor: inactive; Sm TGR block: inactive

Results for FC(F)(F)c1nc(N2CCCC2)ncc1-c1nnnn1-c1ccccc1 ?
FMDV inh: 18µM; TbPYK inhibitor: inactive; Sm TGR block: inactive; RE007 growth inh: inactive

Results for O=C(NCCNC[C@@H](O)COc1ccc(O)cc1)N1CCOCC1 ?
FMDV inh: inactive

What do the screens show for `CCC(=O)N1c2ccccc2NC2=C(C(=O)CC(c3ccco3)C2)C1c1ccco1` (configuration not stated)?
FMDV inh: inactive; TbPYK inhibitor: inactive; Sm TGR block: inconclusive; RE007 growth inh: inactive

How did C/C=C/C=C\C(=O)Nc1cccc(C2=NOC3(C2)C[C@H](C(N)=O)N(C(=O)CC#N)C3)c1 (some centres not stated) do in these assays?
FMDV inh: inactive; TbPYK inhibitor: inactive; Sm TGR block: 2µM; RE007 growth inh: inactive

How did CCN(CC)C(=O)Cn1nnc2sc(-c3ccccc3)cc2c1=O do in these assays?
FMDV inh: inactive; TbPYK inhibitor: inactive; Sm TGR block: inactive
